Test systems include NCI-H23 lung; NCI-H226 lung; NCI-H322M lung; HOP-62 NSCLC; NCI-H460 lung; HOP-92 NSCLC; NCI-H522 lung; A549/ATCC NSCLC; 786-0 renal; COLO 205 colon.
Holding throughout (experiment): NCI-60 one-dose screen, 48 h (100 = growth as untreated, 0 = no growth, -100 = all killed)
What all share (conditions): 10 µM unless noted

About 83,000 compounds went through this panel and 20% of them were active in at least one assay; those are over-represented in the sample as a whole.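 The endpoint reported here, percent growth, reads 100 for growth as untreated, 0 for no net growth and -100 for all cells dead.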 Values without a mark were called inactive. Activity calls are given as the source filed them. Rule for the calls: active = growth percent below 10; inactive = the rest.

For `CN1CCN(C(=O)c2ccc(NC(=O)Nc3ccc(-c4nc(N5CCOCC5)c5cccn5n4)cc3)cc2)CC1`, the growth in the assay on NCI-H23 lung was 15.4%; in the assay with NCI-H226 lung, -6.51% (active); in the assay with NCI-H322M lung, -12% (active); with HOP-62 NSCLC it was -13.5% (active); in the assay with NCI-H460 lung, 7.17% (active); with HOP-92 NSCLC, -28.6% (active). The growth in the assay on NCI-H522 lung was 12.4%; in the assay on A549/ATCC NSCLC, 1.15% (active); with 786-0 renal, -20.1% (active); in the assay on COLO 205 colon, -11.4% (active).
For the compound `CCOC(=O)Cn1c(O)c(N=Nc2ccc(S(N)(=O)=O)cc2)c2cc(Br)ccc21`, the growth in the assay on NCI-H23 lung is 77.1%; in the assay with NCI-H226 lung it was 85.9%; in the assay with NCI-H322M lung it was 77.7%; in the assay on HOP-62 NSCLC, 65%; with NCI-H460 lung, 44.1%; in the assay with HOP-92 NSCLC it was 96.4%. For the same compound, the growth in the assay on NCI-H522 lung is 70.8%; in the assay on A549/ATCC NSCLC, 30.7%; with 786-0 renal, 99.2%; in the assay with COLO 205 colon, 58%.
In the case of `Oc1ccc(CN2CCC(N3CCCCC3)CC2)c2cccnc12`, the growth in the assay on NCI-H23 lung was 19%; in the assay with NCI-H226 lung, 69.8%; with NCI-H322M lung, 31.3%; in the assay with HOP-62 NSCLC it was 5.32% (active); in the assay on NCI-H460 lung it was 9.43% (active); in the assay on HOP-92 NSCLC, -11.8% (active). Also, the growth in the assay with NCI-H522 lung is -1.28% (active); in the assay with A549/ATCC NSCLC, 17.4%; in the assay on 786-0 renal, 48.2%; with COLO 205 colon, 112%.
Turning to `Nc1ncnc2c1N=C(c1ccc3c(c1)OCO3)CC(c1ccc([N+](=O)[O-])cc1)N2` (stereo not given), the growth was 74.7% in the assay on NCI-H23 lung; 83% in the assay with NCI-H226 lung; 90.5% with NCI-H322M lung; 66.9% with HOP-62 NSCLC; 96.2% in the assay with NCI-H460 lung; 41.9% in the assay with HOP-92 NSCLC. The growth in the assay with NCI-H522 lung is 95.3%; in the assay on A549/ATCC NSCLC, 58.7%; in the assay on 786-0 renal, 51.8%; with COLO 205 colon, 97.6%.
Consider `COc1cc(CNC(=O)CCCC/C=C/C(C)C)ccc1OCc1nnc(Nc2ccc([N+](=O)[O-])cc2)o1`, for which the growth in the assay with NCI-H23 lung was 54.9%; in the assay with NCI-H226 lung it was 62.1%; with NCI-H322M lung, 57.6%; with HOP-62 NSCLC, 67.6%; in the assay on NCI-H460 lung it was 33.5%; with HOP-92 NSCLC, -2.56% (active). The growth is 73% in the assay with NCI-H522 lung, 49% in the assay on A549/ATCC NSCLC, 22.2% in the assay with 786-0 renal and 70.9% in the assay with COLO 205 colon.
As for `O=c1oc2c(cnc3ccccc32)cc1-c1ccsc1`, the growth in the assay on NCI-H23 lung was 99.8%; in the assay on NCI-H226 lung it was 97.8%; with NCI-H322M lung it was 110%; with HOP-62 NSCLC, 92.3%; with NCI-H460 lung, 99.9%; with HOP-92 NSCLC, 82.4%. The growth is 97.4% in the assay with NCI-H522 lung, 105% with A549/ATCC NSCLC, 97.1% in the assay on 786-0 renal and 112% in the assay with COLO 205 colon.
`N#Cc1cccc(F)c1`: the growth in the assay with NCI-H23 lung is 106%; in the assay with NCI-H226 lung, 109%; in the assay on NCI-H322M lung it was 115%; in the assay on HOP-62 NSCLC it was 110%; with NCI-H460 lung it was 118%; in the assay with HOP-92 NSCLC, 113%. Besides, the growth was 102% with NCI-H522 lung, 109% in the assay on A549/ATCC NSCLC, 101% in the assay with 786-0 renal and 114% with COLO 205 colon.
Regarding `CCCCN[C@H]1CC[C@@]2(C)[C@@H](CC[C@@]3(C)[C@H]2[C@H](O)C[C@H]2/C(=C(\CCC=C(C)C)C(=O)OC)[C@@H](OC(C)=O)C[C@@]23C)[C@@H]1C`, the growth is 90.5% in the assay on NCI-H23 lung; 98% with NCI-H226 lung; 97.2% in the assay on NCI-H322M lung; 103% with HOP-62 NSCLC; 100% with NCI-H460 lung; 86.5% in the assay with HOP-92 NSCLC. The growth in the assay with NCI-H522 lung is 93%; in the assay with A549/ATCC NSCLC, 103%; in the assay with 786-0 renal, 99.2%; in the assay with COLO 205 colon it was 104%.
For `C=CCn1c(SCC(=O)NCc2cc(C)c(O)c(C)c2)nc2ccc(Cl)cc2c1=O`, the growth with NCI-H23 lung was 101%; in the assay on NCI-H226 lung, 87.2%; in the assay with NCI-H322M lung, 97%; in the assay on HOP-62 NSCLC, 101%; with NCI-H460 lung, 107%; with HOP-92 NSCLC it was 82.2%. Besides, the growth in the assay with NCI-H522 lung was 94.1%; in the assay with A549/ATCC NSCLC, 106%; in the assay with 786-0 renal, 92.5%; with COLO 205 colon, 116%.
As for `O=C1/C(=C/c2ccccc2Br)COc2ccc(O)c(O)c21`, the growth is 46.5% in the assay on NCI-H23 lung; 86.3% in the assay with NCI-H226 lung; 33.3% with NCI-H322M lung; -5.9% (active) in the assay with HOP-62 NSCLC; 14.3% in the assay on NCI-H460 lung; 36.9% in the assay on HOP-92 NSCLC. Further, the growth was -45.2% (active) in the assay with NCI-H522 lung, 35.1% with A549/ATCC NSCLC, -41.6% (active) in the assay on 786-0 renal and 82.2% in the assay on COLO 205 colon.
Regarding `Cc1ccccc1/C=C1\CN(C(=O)OC(C)(C)C)C/C(=C\c2ccccc2C)C1=O`, the growth was 8.22% (active) in the assay with NCI-H23 lung; 42.2% with NCI-H226 lung; 80.9% with NCI-H322M lung; 48.2% in the assay on HOP-62 NSCLC; -38.3% (active) with NCI-H460 lung; 82.6% in the assay on HOP-92 NSCLC. In addition, the growth was 20.8% with NCI-H522 lung, 49.1% in the assay on A549/ATCC NSCLC, 25.8% in the assay on 786-0 renal and -28.5% (active) with COLO 205 colon.
As to `O=C(O)[C@@H]1c2ccccc2-c2ccccc2[C@H]1C(=O)O`, the growth in the assay on NCI-H23 lung is 91.4%; in the assay on NCI-H226 lung, 97.8%; with NCI-H322M lung, 99.2%; with HOP-62 NSCLC, 90.8%; with NCI-H460 lung it was 109%; in the assay on HOP-92 NSCLC, 61.5%. In addition, the growth with NCI-H522 lung was 91%; in the assay on A549/ATCC NSCLC, 102%; in the assay with 786-0 renal, 88.8%; in the assay with COLO 205 colon, 106%.
As to `S=C1CCSC(=S)N1CCCN1C(=S)CCSC1=S`, the growth in the assay with NCI-H23 lung is 81.1%; in the assay on NCI-H226 lung, 101%; in the assay on NCI-H322M lung it was 113%; in the assay with HOP-62 NSCLC, 90.5%; in the assay with NCI-H460 lung it was 97.7%; in the assay on HOP-92 NSCLC, 106%. In addition, the growth was 5.23% (active) in the assay on NCI-H522 lung, 97.7% in the assay on A549/ATCC NSCLC, 44.9% in the assay with 786-0 renal and 64.2% in the assay with COLO 205 colon.

The values above are taken from PubChem BioAssay (NCI).
